What follows are sequences tested on VDR:RXRa (NR concentration 270 nM, RXRa partner concentration 90 nM) (assay: PBM binding z-score (relative to random genomic background probes); higher = stronger binding; sequences stand for … in GC…GCGATTGACAGCGTAGAATGAAGG).
Description: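 Protein-binding microarray (Agilent 4x180K custom design, double-stranded 60-nt probes: 5' GC cap, 34-nt variable region, 24-nt constant primer region; full probe sequence given). Purified or IVT nuclear receptor:RXRα heterodimers (3:1 NR:RXRα, mostly 270:90 nM) or homodimers were incubated for 1 h in PBS with 2% milk and no ligand, then detected with Alexa488 antibodies. Fluorescence from o1-orientation probes (~5 replicates averaged) was converted to z-scores against 500 random hg19 background probes. Variable regions are seed direct-repeat (DR0–DR5) sites, all their single-nucleotide variants and half-site ablations.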
Sequence TCTAGCAGGCCAGAGGGTCACCCAAGAGGTACGG has a PBM binding z-score of 1.71. With TCTAGTTGGTCAAGGAGGTCACACACGACGGGTA the PBM binding z-score was 5.23. In the case of ACTAGCAGGCCAAGTTTGGTTCACTCAAACAAAG, the PBM binding z-score is reported as 0.34. Work on TGTCAAAGTTCAAAGGTAACGTACGTATCCACAC yielded a PBM binding z-score of 5.05. TCGAGTAGGTTAGGGGCAGTCAGAATGGCGTCGA gave a PBM binding z-score of 0.0468. ACAGACAGGTGAGTGAACGTAACTCAGCTGGACG showed a PBM binding z-score of -0.318. For CCTTACGGGACACTGACAGGTTATAGCATTTGGA, the PBM binding z-score was -0.00746. CCAGACAGGTGAGTAGGTAACTCAGCCTCGATTA showed a PBM binding z-score of -0.168. Sequence CGAACTAGGTCATTCAGGACAGTGAATACATTGA has a PBM binding z-score of 4.46. With AACTCTAGGTAAAAGTTCAGTGAATCCCGAGGAT the PBM binding z-score was 1.11. In the case of ATCTCTAGGTAAAAGTACAGTGAATCCCGAGGAT, the PBM binding z-score is reported as -0.148. With ATACCAAAGTGATCGTGAGGTCGTTGATACTAAC the PBM binding z-score was 2.02. TAGCATAGGTCATTGGGCCAGTATAGTACGCATC showed a PBM binding z-score of 3.27. Sequence TAGACTAGGTCATTGGGCCAGTATAGTACGCATC has a PBM binding z-score of 1.93. Work on ACAGACAGGTGATGAAGCTAACTCAGGCTATCAT yielded a PBM binding z-score of -0.278. ATCTCTAGGTAAAGTTCAGTGACAGATCGATAGA showed a PBM binding z-score of 1.63. CCGACTGGGGCAAGGTTGCCATAACGCACAGCCA gave a PBM binding z-score of -0.351. CGTCCACGGTCAGAGAGGTCAGTGAATGCCGAGT showed a PBM binding z-score of 4.97. With ATCCAAAGGTCGAAGGTGAGTATACCCACCCGAA the PBM binding z-score was 3.15. For AGAACGTGGGCAATGAGTTGATAGCACGGGTGGC, the PBM binding z-score was 0.69. TTACCAAGGGGAAAGGTCGTTGATGCACGCCTTG gave a PBM binding z-score of 1.98. With CCTAGTTGGTCAAGGTCACACTCGCTATAGGTAC the PBM binding z-score was 3.99. TCTGCTACGTCAGTTGGTCAGCTAACGAGCTGCC was tested, and the PBM binding z-score was -0.996. CAAACTAGGTCAAAGGTCAAAGTCGAGCCAACCA showed a PBM binding z-score of 6.72. Work on CCTAGCAGTCCAATCTGGGTCACTCAAGGCTTGA yielded a PBM binding z-score of 0.794. In the case of TAGCCTAGGTCAAGGGCCAGTATACCACGCGAAC, the PBM binding z-score is reported as 1.6. Sequence ATCTCTAGGTAAAGATAGTTCAGAGAATGCAAAT has a PBM binding z-score of 0.478. AGAACGAGGGCACGATGAGTTGATAGCAGAGTAG gave a PBM binding z-score of 2.32. ACTCGGAGGACAAGGGTCAGAGCTACGCCAGTGA was tested, and the PBM binding z-score was 1.91. TCTTGTAGATCAAGCTGGTTAAGAAAGCCTGAGT gave a PBM binding z-score of 0.112. CCTCGGAGGACAACAGGTGGTCAGAGCTGCCAGA gave a PBM binding z-score of -0.645. In the case of ATATGTAGGTTACGGGTCATTCAGGTTGGTTCGC, the PBM binding z-score is reported as 4.76. GCCACTGGGGCAAAGCAGGTTACCATAAGGTTGG showed a PBM binding z-score of -0.0502. Work on TCATATAGGTAAAATGTGAAAGTCGGTGTGGTAA yielded a PBM binding z-score of 0.774. In the case of GCGACTGGGCCATCAGCAGGTTACCATAACTTAA, the PBM binding z-score is reported as -0.599. Work on GCGACTGGGGCAACGCAGGTTACCATAAGGTTGG yielded a PBM binding z-score of -0.0248. GGAACGAGGGCAAGTTGATCGCAGAGTTTGATGG gave a PBM binding z-score of 0.673. In the case of CCAAGTTGGTCAGGAGGTCACACACCGGATATGA, the PBM binding z-score is reported as 4.08. For ATCTCTAGGTAGAGTTCAGTGAAAGATCGATAGA, the PBM binding z-score was 2.38. Sequence GCTATTAGTTGAAAGGGCAAGCGAATGATTCTCG has a PBM binding z-score of 0.461.

Source: the supplement of paper PMC6555819
